Bioassay records: PubChem, ICCB-Longwood Screening Facility, Harvard Medical School
S aureus helic = inhibitors of S. aureus replicative helicase, primary screen, biochemical, fluorescence unwinding readout; replicative DNA helicase (DnaC/DnaB), Staphylococcus aureus; purified S. aureus helicase, fluorescence unwinding assay; inhibition, % (concentration not given with the values); 120,000 tested, 0.05% active; in the data active = inhibition above about 25%, passing the limit was not always enough;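 also: 0% = mean of negative control wells and 100% = mean of positive control wells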
Sa growth inh = S. aureus growth inhibition at 42 and 30 °C, primary screen, LtaS inhibitor project, RN4220, two temperatures; OD600, 20 h, 42 °C; stronger effect = lower value; relative growth, % (test concentration not listed); 170,000 tested, 0.53% active; AID 720641, 2013;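 active = relative growth at most 50% at the other temperature and 20+ points below 30 °C, or under 10% at both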
* = called active by the depositor; ! = a repeat was not active. Rows were chosen to be rich in hits. Some 0.52% of all compounds tested hit in one or more screens of this group.

Screening Cc1onc(-c2ccccc2)c1C(=O)NC1CCCCC1NC(=O)c1c(-c2ccccc2)noc1C (stereo not drawn) returned S aureus helic -18 and Sa growth inh 100.
CCCCC(=O)OC1=C(C(=O)c2ccccc2)N(CC)S(=O)(=O)c2ccccc21 was read as Sa growth inh 15.
For CCC1CCCCN1C(=O)Cn1cc(S(=O)(=O)N(C)C)ccc1=O (stereo not drawn) the results were S aureus helic 29* and Sa growth inh 97.
Screening CCn1c(O)c(N=NC(N)=S)c2ccccc21 returned S aureus helic 9 and Sa growth inh 64.
`Cc1ccc2cccc(OC(=O)c3ccccc3F)c2n1` gave S aureus helic 19.
`COc1cccc2c1C(=O)c1c(O)c3c(c(O)c1C2=O)C[C@@](O)(C(=O)CO)C[C@@H]3O[C@H]1C[C@H](N)[C@H](O)[C@H](C)O1` gave Sa growth inh 1.8*!.
Cc1ccc(S(=O)(=O)NC(=O)Oc2cccc3cccnc23)cc1 was read as S aureus helic 8 and Sa growth inh 0.2*.
For NNC(=O)c1cc2ncc(C(F)(F)F)cc2s1 the results were S aureus helic 29 and Sa growth inh 0.0*.
For C[C@H]1COc2c(N3CCN(C)CC3)c(F)cc3c(=O)c(C(=O)O)cn1c23 the results were Sa growth inh -0.5*.
Screening Cc1nc(CSc2n[nH]c(C(F)(F)F)n2)cs1 returned Sa growth inh 102.
Screening COC(=O)c1cccc2c1NC(c1cccnc1)C1CC=CC21 (stereo not drawn) returned S aureus helic 13 and Sa growth inh 95.
Screening COc1cccc(Cn2nnc3c(=O)[nH]c(C4CCCN(C(=O)c5ccc(C)cc5)C4)nc32)c1 (stereo not drawn) returned Sa growth inh 79.
CC(Sc1nncn1C)C(=O)Nc1ccc(C#N)cc1 (stereo not drawn) was read as S aureus helic 20 and Sa growth inh 102.
For CC(NC(=O)c1cc(=O)c2ccccc2o1)C(c1ccccc1)N1CCOCC1 (stereo not drawn) the results were S aureus helic 35* and Sa growth inh 82.
For COc1ccc(C(=O)NCc2nnc(SC(C)C)n2Cc2ccccc2)cc1 the results were S aureus helic -19.
`CC(C)(CNC(=O)Cc1ccsc1)N1CCOCC1` gave S aureus helic -6 and Sa growth inh 95.
`C=CCNC(=O)c1ccc(S(=O)(=O)N2CCC(C)CC2)cc1` gave S aureus helic -2 and Sa growth inh 91.
Cc1ccc(C)c(NC(=O)c2ccccc2)c1 was read as S aureus helic -1 and Sa growth inh 86.
For CCOc1ccc(NC(=O)C2NC(=O)CC2c2ccccc2)cc1 (stereo not drawn) the results were S aureus helic 10 and Sa growth inh 89.
Screening O=C(CSc1ncc(-c2ccc(Br)cc2)[nH]1)N(Cc1ccco1)CC(F)(F)F returned S aureus helic -5 and Sa growth inh 73.
For CCN1CCN(CCNC(=O)c2ccc(CS(=O)c3ccccc3C)o2)CC1 (stereo not drawn) the results were S aureus helic 13 and Sa growth inh 81.
`CC(=O)Nc1nnc(-c2cccs2)o1` gave S aureus helic -4.
`Cc1nnc(SCC(=O)NCCN2CCOCC2)c2nn(-c3ccccc3)c(C)c12` gave S aureus helic -32 and Sa growth inh 99.
Screening CC(C)(C)OC(=O)N1CCC(c2nc3c(nnn3Cc3ccccc3Cl)c(=O)[nH]2)CC1 returned S aureus helic 0 and Sa growth inh 0.3*.
COc1cccc(/C=C2\SC(=S)N(CCCC(=O)NC(C)(C)C)C2=O)c1 was read as S aureus helic 15.
CC(N=c1ccccn1C(=O)Nc1ccc(Cl)c(Cl)c1)c1ccco1 (stereo not drawn) was read as S aureus helic 14 and Sa growth inh -0.8*.
`O=C(Nc1ccc(F)cc1)Oc1ccccc1N1CCOCC1` gave S aureus helic -6 and Sa growth inh 95.
NC(=O)Cn1cnc2c(nnn2-c2ccc(OC(F)(F)F)cc2)c1=O was read as S aureus helic 4 and Sa growth inh 91.
COCC1=C(C(=O)OC(C)OC(=O)OC(C)C)N2C(=O)[C@@H](NC(=O)/C(=N/OC)c3csc(N)n3)[C@H]2SC1 (stereo partly drawn) was read as Sa growth inh 37.
Screening CCS(=O)(=O)c1ncc(Cl)c(C(=O)N2CCN(c3cccc(Cl)c3)CC2)n1 returned Sa growth inh 7.0*.
Screening O=C1C=CC(=O)N1c1cccc2ccccc12 returned S aureus helic 10 and Sa growth inh 91.
`O=C1NC(=S)S/C1=C\C=C\c1ccccc1` gave S aureus helic 10 and Sa growth inh 6.9*.
For Cc1onc(-c2ccccc2)c1C(=O)N[C@@H]1C(=O)N2[C@@H]1SC(C)(C)[C@@H]2C(=O)O the results were Sa growth inh -1.3*.
O=C(O)c1ccccc1C(=O)N1CCN(Cc2ccccc2)CC1 was read as S aureus helic -18 and Sa growth inh 100.
Screening O=C(NCc1cccnc1)/C(=C\c1ccc(Br)cc1)S(=O)(=O)c1ccccc1 returned S aureus helic 10 and Sa growth inh -1.3*.
Screening O=C(CC(SC1CCCCC1)C(=O)O)c1ccc(Br)cc1 (stereo not drawn) returned S aureus helic 5 and Sa growth inh 131.
`Cc1c(C)[n+]([O-])c2ccc3c(non3O)c12` gave S aureus helic 9 and Sa growth inh 1.9*.
For Cc1ccc(NC(=O)c2sc3nc(-c4ccccc4)cn3c2C)cc1 the results were S aureus helic 14 and Sa growth inh 111.
For Cc1cc(NC(=O)c2cc(-c3ccccn3)nc3ccccc23)n[nH]1 the results were S aureus helic 10 and Sa growth inh 101.
`CCc1ccc(-n2c(=O)oc3ccc(Cl)cc3c2=O)cc1` gave S aureus helic 7 and Sa growth inh 46.
CC1(C)C(=N)N(c2ccccc2)C(=O)N1c1ccccc1 was read as S aureus helic 8 and Sa growth inh 94.
